Assay [1] deals with Protein kinase C gamma type (Homo sapiens) (UniProt P05129). As to conditions: at 1 µM.
In assay [2] the target is T1, Protein kinase C iota type (Homo sapiens) (UniProt P41743).
T1 sequence (whole entry): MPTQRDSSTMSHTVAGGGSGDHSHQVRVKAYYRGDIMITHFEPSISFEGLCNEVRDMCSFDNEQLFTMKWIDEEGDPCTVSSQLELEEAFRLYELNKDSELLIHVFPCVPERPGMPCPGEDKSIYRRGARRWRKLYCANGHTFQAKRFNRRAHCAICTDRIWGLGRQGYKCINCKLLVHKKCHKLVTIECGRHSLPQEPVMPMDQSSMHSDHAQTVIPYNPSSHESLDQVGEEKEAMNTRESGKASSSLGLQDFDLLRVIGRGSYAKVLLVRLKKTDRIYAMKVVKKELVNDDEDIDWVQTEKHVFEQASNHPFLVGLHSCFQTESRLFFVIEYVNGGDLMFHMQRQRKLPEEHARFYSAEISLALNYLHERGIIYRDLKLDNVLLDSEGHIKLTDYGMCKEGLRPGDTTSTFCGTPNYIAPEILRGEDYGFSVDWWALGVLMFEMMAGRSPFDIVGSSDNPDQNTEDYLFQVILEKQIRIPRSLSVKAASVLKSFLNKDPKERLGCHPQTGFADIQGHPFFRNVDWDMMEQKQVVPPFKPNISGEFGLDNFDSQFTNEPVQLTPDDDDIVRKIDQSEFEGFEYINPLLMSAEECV
Conditions: at 0.1 µM.

For assay [3], the target named is T1, Protein kinase C iota type (Homo sapiens). As to conditions: at 1 µM.
Assay [4] concerns the target Protein kinase C theta type (Homo sapiens) (UniProt Q04759). Conditions: at 0.1 µM.
Assay [5] has the same target. Conditions: at 1 µM.
For assay [6], the target named is Protein kinase C beta type (Homo sapiens) (UniProt P05771). As to conditions: at 0.1 µM.
The target is the same in assay [7]. As to conditions: at 1 µM.
Assay [8] concerns the target T2, Serine/threonine-protein kinase D1 (Homo sapiens) (UniProt Q15139).
T2 sequence (whole entry): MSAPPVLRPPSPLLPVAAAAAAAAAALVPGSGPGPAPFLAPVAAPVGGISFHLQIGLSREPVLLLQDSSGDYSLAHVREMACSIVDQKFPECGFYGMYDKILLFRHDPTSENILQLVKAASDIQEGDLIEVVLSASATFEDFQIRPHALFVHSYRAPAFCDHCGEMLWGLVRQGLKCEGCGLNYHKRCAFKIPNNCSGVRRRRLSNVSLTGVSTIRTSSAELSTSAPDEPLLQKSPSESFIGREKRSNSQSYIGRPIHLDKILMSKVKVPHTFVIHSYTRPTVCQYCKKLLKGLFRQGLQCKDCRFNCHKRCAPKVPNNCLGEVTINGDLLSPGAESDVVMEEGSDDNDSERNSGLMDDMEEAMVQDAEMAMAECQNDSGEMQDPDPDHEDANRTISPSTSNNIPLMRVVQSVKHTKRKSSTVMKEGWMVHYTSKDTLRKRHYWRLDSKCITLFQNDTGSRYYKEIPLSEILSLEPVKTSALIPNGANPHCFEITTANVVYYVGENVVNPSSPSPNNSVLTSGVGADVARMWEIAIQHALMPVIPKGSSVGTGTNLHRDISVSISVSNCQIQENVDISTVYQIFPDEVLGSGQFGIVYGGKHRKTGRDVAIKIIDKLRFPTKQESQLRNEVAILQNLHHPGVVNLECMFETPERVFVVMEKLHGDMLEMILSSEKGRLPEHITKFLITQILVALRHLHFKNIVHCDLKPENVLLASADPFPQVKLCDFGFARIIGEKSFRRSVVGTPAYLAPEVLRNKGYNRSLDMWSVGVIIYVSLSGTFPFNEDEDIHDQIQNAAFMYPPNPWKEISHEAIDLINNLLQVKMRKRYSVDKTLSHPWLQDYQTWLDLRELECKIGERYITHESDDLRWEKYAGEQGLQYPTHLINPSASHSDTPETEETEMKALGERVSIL
Conditions: at 0.1 µM.

Assay [9] addresses T2, Serine/threonine-protein kinase D1 (Homo sapiens). As to conditions: at 1 µM.
For assay [10], the target named is T3, Serine/threonine-protein kinase D2 (Homo sapiens) (UniProt Q9BZL6).
T3 sequence (whole entry): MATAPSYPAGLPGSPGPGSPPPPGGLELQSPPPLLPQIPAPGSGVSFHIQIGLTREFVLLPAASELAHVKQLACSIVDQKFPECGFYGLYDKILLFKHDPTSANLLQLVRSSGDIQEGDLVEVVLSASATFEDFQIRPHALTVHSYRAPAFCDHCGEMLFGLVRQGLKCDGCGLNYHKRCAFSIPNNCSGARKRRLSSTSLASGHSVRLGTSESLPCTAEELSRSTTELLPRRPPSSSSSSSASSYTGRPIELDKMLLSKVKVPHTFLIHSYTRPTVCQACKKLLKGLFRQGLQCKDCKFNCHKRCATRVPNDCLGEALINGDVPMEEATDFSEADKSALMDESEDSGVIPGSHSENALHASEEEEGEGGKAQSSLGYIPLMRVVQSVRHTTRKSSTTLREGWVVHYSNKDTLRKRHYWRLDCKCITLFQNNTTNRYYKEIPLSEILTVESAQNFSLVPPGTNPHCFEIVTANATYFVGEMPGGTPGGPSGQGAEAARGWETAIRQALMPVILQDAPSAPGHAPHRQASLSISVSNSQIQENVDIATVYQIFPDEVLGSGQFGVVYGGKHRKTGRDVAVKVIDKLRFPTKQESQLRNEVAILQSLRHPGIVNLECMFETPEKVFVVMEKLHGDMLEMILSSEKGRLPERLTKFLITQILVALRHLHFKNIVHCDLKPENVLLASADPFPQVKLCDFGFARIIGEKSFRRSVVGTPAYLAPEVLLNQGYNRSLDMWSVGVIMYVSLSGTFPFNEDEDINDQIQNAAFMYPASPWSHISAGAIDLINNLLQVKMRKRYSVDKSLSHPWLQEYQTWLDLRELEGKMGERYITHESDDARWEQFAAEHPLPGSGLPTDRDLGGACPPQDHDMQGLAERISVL
Conditions: at 0.1 µM.

In assay [11] the target is T3, Serine/threonine-protein kinase D2 (Homo sapiens). Conditions: at 1 µM.
For assay [12], the target named is T4, Serine/threonine-protein kinase D3 (Homo sapiens) (UniProt O94806).
T4 sequence (whole entry): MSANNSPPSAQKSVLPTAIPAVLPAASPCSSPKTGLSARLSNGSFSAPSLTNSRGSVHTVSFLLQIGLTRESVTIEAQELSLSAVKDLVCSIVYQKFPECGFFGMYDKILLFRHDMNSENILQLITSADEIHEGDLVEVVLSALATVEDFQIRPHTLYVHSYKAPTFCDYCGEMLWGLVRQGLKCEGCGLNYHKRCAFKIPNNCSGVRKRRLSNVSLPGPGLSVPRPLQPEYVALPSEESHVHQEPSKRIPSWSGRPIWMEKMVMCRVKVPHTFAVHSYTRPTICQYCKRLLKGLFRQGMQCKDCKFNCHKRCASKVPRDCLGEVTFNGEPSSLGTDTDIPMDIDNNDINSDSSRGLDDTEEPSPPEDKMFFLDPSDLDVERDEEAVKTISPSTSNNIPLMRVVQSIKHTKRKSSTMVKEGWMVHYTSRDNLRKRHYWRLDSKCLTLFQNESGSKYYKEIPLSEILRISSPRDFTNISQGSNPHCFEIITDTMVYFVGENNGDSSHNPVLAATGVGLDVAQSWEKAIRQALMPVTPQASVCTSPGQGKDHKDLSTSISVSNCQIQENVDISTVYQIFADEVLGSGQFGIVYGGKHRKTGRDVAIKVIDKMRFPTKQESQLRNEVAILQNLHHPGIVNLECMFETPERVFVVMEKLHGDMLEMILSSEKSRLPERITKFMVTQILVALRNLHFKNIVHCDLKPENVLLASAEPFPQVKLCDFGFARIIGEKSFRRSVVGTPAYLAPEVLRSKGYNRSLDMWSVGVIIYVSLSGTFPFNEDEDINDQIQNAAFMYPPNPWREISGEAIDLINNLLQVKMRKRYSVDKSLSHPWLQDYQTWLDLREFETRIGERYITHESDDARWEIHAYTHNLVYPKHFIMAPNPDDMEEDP
Conditions: at 0.1 µM.

In assay [13] the target is T4, Serine/threonine-protein kinase D3 (Homo sapiens). As to conditions: at 1 µM.
The target in assay [14] is T5, cGMP-dependent protein kinase 1 (Homo sapiens) (UniProt Q13976).
T5 sequence (whole entry): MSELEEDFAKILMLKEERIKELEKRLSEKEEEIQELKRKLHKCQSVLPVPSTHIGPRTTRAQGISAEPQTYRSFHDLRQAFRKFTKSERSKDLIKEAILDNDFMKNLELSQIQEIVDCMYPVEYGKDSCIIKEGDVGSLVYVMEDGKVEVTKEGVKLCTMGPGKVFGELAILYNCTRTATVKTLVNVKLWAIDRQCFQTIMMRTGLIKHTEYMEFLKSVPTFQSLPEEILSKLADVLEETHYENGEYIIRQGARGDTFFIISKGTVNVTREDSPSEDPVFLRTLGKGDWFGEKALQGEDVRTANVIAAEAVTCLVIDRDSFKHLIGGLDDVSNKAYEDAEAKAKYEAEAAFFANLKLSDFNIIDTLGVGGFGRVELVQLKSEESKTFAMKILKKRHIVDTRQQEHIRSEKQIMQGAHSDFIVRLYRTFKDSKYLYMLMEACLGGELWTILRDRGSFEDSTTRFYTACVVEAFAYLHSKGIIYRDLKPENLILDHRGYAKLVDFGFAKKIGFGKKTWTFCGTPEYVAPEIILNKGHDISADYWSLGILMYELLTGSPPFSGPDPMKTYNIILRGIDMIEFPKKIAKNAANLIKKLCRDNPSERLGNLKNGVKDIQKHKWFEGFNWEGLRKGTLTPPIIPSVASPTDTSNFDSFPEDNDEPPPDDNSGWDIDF
Conditions: at 0.1 µM.

Assay [15] concerns the target T5, cGMP-dependent protein kinase 1 (Homo sapiens). Conditions: at 1 µM.
Assay [16] concerns the target T6, cGMP-dependent protein kinase 2 (Homo sapiens) (UniProt Q13237).
T6 sequence (whole entry): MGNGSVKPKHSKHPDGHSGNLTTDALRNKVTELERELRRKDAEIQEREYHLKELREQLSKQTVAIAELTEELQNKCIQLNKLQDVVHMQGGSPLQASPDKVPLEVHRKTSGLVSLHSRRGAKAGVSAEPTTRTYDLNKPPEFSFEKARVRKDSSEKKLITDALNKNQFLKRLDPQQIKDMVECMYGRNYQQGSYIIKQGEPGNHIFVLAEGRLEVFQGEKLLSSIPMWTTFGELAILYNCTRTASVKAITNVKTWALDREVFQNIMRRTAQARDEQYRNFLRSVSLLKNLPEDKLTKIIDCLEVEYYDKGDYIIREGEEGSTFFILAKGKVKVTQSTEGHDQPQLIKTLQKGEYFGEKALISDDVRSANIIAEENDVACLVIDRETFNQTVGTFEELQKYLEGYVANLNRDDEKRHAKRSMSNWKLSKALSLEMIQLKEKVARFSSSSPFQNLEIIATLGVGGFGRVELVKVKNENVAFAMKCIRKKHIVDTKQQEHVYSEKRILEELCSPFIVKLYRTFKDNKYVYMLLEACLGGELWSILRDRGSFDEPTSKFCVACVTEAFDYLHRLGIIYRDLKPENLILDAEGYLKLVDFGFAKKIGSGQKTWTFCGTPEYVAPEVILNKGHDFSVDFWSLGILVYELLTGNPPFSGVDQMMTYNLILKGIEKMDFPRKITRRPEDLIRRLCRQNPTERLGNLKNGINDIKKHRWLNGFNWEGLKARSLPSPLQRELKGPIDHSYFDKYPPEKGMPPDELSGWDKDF
Conditions: at 0.1 µM.

The target in assay [17] is T6, cGMP-dependent protein kinase 2 (Homo sapiens). Conditions: at 1 µM.
Assay [18] concerns the target T7, cAMP-dependent protein kinase catalytic subunit PRKX (Homo sapiens) (UniProt P51817).
T7 sequence (whole entry): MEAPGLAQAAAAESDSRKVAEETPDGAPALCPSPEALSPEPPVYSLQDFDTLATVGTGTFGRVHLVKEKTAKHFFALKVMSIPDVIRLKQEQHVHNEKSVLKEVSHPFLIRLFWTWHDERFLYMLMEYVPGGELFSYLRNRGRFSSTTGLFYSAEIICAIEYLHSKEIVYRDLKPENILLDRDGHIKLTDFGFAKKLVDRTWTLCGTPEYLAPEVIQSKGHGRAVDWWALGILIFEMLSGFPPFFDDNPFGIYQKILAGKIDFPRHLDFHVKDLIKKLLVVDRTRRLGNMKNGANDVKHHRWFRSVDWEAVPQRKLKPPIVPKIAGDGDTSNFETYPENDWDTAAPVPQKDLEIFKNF
Conditions: at 0.1 µM.

Assay [19] addresses T7, cAMP-dependent protein kinase catalytic subunit PRKX (Homo sapiens). Conditions: at 1 µM.
Assay [20] has as its target Rho-associated protein kinase 1 (Homo sapiens) (UniProt Q13464). As to conditions: at 0.1 µM.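 Note: values are mean percent inhibition of ROCK1.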

Chain of Protein kinase C theta type (Homo sapiens) (Q04759 whole entry, looked up): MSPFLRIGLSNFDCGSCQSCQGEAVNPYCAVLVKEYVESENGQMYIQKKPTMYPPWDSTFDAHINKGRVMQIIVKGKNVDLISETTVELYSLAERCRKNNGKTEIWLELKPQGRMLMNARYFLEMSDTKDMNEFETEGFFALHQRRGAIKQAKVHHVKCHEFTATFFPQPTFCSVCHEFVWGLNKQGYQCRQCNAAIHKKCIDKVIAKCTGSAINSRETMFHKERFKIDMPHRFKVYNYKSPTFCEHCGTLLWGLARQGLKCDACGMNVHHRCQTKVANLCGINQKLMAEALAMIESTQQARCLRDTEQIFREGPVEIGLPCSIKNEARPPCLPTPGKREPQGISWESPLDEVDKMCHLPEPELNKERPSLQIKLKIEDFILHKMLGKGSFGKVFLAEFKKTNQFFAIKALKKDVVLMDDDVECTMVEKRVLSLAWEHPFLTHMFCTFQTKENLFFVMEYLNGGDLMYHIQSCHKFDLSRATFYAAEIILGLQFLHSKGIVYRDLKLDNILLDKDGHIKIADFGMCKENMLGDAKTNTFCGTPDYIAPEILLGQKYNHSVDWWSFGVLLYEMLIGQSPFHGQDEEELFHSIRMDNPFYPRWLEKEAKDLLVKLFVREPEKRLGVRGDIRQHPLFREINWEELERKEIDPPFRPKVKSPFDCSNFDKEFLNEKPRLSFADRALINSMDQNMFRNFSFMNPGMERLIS
Chain of Protein kinase C beta type (Homo sapiens) (P05771 2-671 limits assumed): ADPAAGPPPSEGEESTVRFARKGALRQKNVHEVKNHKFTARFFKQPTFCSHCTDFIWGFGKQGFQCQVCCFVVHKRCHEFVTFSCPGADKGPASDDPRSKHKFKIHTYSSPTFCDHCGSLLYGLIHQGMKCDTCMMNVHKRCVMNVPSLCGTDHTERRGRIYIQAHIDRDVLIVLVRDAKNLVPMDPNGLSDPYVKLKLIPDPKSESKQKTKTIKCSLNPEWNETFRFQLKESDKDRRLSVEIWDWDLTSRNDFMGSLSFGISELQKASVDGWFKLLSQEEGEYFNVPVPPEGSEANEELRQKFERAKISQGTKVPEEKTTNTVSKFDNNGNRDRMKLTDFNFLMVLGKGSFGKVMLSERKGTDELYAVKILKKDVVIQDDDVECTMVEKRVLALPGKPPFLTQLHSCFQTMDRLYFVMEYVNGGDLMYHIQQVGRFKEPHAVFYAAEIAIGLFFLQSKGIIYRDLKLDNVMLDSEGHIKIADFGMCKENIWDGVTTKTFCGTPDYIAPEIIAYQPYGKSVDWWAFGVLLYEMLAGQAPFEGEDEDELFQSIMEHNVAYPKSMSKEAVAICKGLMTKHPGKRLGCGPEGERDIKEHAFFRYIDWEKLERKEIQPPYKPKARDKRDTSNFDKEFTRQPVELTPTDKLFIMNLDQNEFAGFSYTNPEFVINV
Chain of Rho-associated protein kinase 1 (Homo sapiens) (Q13464 2-1354 limits assumed): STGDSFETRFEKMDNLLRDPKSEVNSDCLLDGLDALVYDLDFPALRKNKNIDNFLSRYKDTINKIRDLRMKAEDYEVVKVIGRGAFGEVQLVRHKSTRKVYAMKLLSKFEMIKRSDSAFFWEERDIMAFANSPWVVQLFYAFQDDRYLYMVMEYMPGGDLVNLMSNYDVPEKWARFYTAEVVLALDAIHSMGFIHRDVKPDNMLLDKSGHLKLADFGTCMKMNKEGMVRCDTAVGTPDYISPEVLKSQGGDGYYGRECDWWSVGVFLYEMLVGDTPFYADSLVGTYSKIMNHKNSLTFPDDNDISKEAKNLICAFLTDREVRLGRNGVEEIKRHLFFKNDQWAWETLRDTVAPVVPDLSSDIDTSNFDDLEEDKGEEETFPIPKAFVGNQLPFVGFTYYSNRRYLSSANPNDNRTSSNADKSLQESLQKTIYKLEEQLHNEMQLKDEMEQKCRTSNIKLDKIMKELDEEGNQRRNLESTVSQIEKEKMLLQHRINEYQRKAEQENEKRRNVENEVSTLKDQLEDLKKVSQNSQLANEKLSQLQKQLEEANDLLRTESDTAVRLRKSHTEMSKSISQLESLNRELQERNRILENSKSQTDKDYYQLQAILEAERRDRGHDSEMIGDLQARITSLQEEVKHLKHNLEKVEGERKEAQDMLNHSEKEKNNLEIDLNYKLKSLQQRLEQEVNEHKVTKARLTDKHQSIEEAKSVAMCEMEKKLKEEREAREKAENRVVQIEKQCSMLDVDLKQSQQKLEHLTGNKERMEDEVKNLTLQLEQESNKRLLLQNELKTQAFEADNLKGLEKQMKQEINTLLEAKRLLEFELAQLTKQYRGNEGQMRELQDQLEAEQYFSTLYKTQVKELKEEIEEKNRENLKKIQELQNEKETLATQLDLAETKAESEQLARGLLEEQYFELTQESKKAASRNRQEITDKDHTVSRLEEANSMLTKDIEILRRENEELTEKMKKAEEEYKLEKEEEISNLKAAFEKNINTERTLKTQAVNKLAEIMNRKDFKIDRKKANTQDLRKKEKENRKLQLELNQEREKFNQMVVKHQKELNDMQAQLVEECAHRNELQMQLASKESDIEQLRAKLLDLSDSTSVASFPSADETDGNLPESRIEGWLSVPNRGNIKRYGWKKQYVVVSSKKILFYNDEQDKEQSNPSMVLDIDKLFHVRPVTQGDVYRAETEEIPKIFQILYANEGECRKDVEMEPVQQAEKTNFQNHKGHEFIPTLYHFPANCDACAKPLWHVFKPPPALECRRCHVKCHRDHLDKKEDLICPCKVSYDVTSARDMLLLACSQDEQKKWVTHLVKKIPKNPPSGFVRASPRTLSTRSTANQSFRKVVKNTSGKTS

For the molecule `COC(=O)Nc1nc2ccc(Sc3ccc(NC(=O)Nc4cc(C(F)(F)F)ccc4F)cc3)cc2[nH]1`, the inhibition – broadly, the relative decrease from the control value, in per cent – in assay [1] was 4.57%; in assay [2], -0.54%; in assay [3] it was 0.22%; in [4], 0.15%; in assay [5] it was 0.22%; in [6], 0.31%. For the same molecule, the inhibition in [7] is 0.4%; in [8], 0.94%; in [9], 0.37%; in [10], -0.22%; in assay [11], 0.52%; in assay [12] it was 1.06%. The inhibition in assay [13] is 0.51%; in assay [14], 0.91%; in [15], 1.52%; in assay [16], -0.08%; in [17] it was 0.57%; in assay [18], 0.23%. The results for the inhibition in assay [19] and in assay [20] were -1.11% and -0.63%, respectively.
As to `Fc1ccc(-c2ncn(CCCN3CCOCC3)c2-c2ccncc2)cc1`, the inhibition in assay [1] is 0.34%; in [2], 0.16%; in [3], 0.41%; in assay [4] it was -0.92%; in assay [5] it was -2.08%; in [6], 0.1%. For the same molecule, the inhibition in assay [7] turned out to be 0.17%; in assay [8], 1.04%; in assay [9] it was 2.24%; in assay [10] it was 2.15%; in assay [11] it was 3.09%; in [12], 1.63%. Moreover, the inhibition was 2.8% in [13]; 0.4% in [14]; 0.29% in assay [15]; 0.94% in [16]; 0.26% in [17]; -0.21% in assay [18]. Besides, the figures for the inhibition in [19] and in assay [20] were -1.38% and 1.06%, respectively.

The record behind these values is ChEMBL document CHEMBL1961873, “Compounds: GSK PKIS; Assays: Nanosyn kinase panel” (2012).
